In all, about 16,000 sequences were measured (“rpm ratio (pull-down/input)”: median about 0.5, highest 2% from about 5.5 on). The sample holds the highest values, similar sequences and a random draw of the others, so the mix is not that of the screen.

Our source for the binding signal values is PMC12820563, “FoxP3 forms a head-to-head dimer in vivo and stabilizes its multimerization on adjacent microsatellites”.

The target of this experiment is T1, MBP-FoxP3dN (Mus musculus, UniProt Q99JB6 188-423).
T1 sequence: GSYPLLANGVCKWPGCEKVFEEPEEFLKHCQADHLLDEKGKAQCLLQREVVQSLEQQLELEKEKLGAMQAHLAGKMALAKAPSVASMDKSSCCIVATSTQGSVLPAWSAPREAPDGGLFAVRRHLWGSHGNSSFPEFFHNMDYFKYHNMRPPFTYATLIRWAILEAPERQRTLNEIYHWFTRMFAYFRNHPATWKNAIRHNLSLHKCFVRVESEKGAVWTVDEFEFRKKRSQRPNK
As to the kind of experiment: PD-seq (MBP pull-down with sequencing); 20 mM Tris-HCl pH 7.5, 100 mM NaCl, 1.5 mM MgCl2, 0.4 uM protein, 0.1 uM dsDNA library, 30 min, room temperature, amylose pull-down; high values mean tight binding. The conditions noted are these: protein: recombinant; tags: His6-MBP; chain copies: 2; dsDNA, one strand shown. The method in brief:
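His6-MBP-tagged mouse FoxP3 or FoxP1 fragment lacking the N-terminus, expressed in E. coli, was mixed at 0.4 µM with 0.1 µM Klenow-filled double-stranded degenerate DNA library. Incubation was 30 min at room temperature in Tris pH 7.5 buffer with NaCl and MgCl2. Complexes were caught on amylose resin and washed three times; DNA was released with proteinase K, PCR-barcoded and Illumina-sequenced. Binding is reads-per-million enrichment, pull-down over input, with replicates pooled.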
Turning to “GATGATTGTTCTCCCAGCTGATGAATTATTTGTCTCGAGTAAACAAATTTTCCTAATCTTTCTGTTCAAGCGCCATCTAC”, the binding signal is 2.46 RPM ratio (pull-down/input).

As for “GATGATTGTTCTCCCAGCTGATGAATTACGTGGGTCGAGTAAACAAATTTTCCTAATCTTTCTGTTCAAGCGCCATCTAC”, the binding signal is 0.527 RPM ratio (pull-down/input).

Take “GATGATTGTTCTCCCAGCTGATGAATTACTGAATTCGAGTAAACAAATTTTCCTAATCTTTCTGTTCAAGCGCCATCTAC”: the binding signal was 0.586 RPM ratio (pull-down/input).

As for “GATGATTGTTCTCCCAGCTGATGAATTGCTTCTGTCGAGTAAACAAATTTTCCTAATCTTTCTGTTCAAGCGCCATCTAC”, the binding signal was 0.468 RPM ratio (pull-down/input).

For the sequence “GATGATTGTTCTCCCAGCTGATGAATTCAGTAACTCGAGTAAACAAATTTTCCTAATCTTTCTGTTCAAGCGCCATCTAC”, the binding signal was 1.34 RPM ratio (pull-down/input).

Turning to “GATGATTGTTCTCCCAGCTGATGAATTTTGTTCCTCGAGTAAACAAATTTTCCTAATCTTTCTGTTCAAGCGCCATCTAC”, the binding signal is 1.64 RPM ratio (pull-down/input).

As to “GATGATTGTTCTCCCAGCTGATGAATTTTAGCATTCGAGTAAACAAATTTTCCTAATCTTTCTGTTCAAGCGCCATCTAC”, the binding signal was 5.97 RPM ratio (pull-down/input).

For the sequence “GATGATTGTTCTCCCAGCTGATGAATTCGATATTTCGAGTAAACAAATTTTCCTAATCTTTCTGTTCAAGCGCCATCTAC”, the binding signal was 1.79 RPM ratio (pull-down/input).

As to “GATGATTGTTCTCCCAGCTGATGAATTCTATACATCGAGTAAACAAATTTTCCTAATCTTTCTGTTCAAGCGCCATCTAC”, the binding signal is 0.559 RPM ratio (pull-down/input).

Turning to “GATGATTGTTCTCCCAGCTGATGAATTCTGCATCTCGAGTAAACAAATTTTCCTAATCTTTCTGTTCAAGCGCCATCTAC”, the binding signal was 6.75 RPM ratio (pull-down/input).

With “GATGATTGTTCTCCCAGCTGATGAATTGAGCGCCTCGAGTAAACAAATTTTCCTAATCTTTCTGTTCAAGCGCCATCTAC”, the binding signal was 1.18 RPM ratio (pull-down/input).

For “GATGATTGTTCTCCCAGCTGATGAATTTCGGTGCTCGAGTAAACAAATTTTCCTAATCTTTCTGTTCAAGCGCCATCTAC”, the binding signal is 0.541 RPM ratio (pull-down/input).

Regarding “GATGATTGTTCTCCCAGCTGATGAATTGGGTGTCTCGAGTAAACAAATTTTCCTAATCTTTCTGTTCAAGCGCCATCTAC”, the binding signal is 1.29 RPM ratio (pull-down/input).

As for “GATGATTGTTCTCCCAGCTGATGAATTGTGTGTGTCGAGTAAACAAATTTTCCTAATCTTTCTGTTCAAGCGCCATCTAC”, the binding signal was 5.21 RPM ratio (pull-down/input).

As to “GATGATTGTTCTCCCAGCTGATGAATTTCGCATTTCGAGTAAACAAATTTTCCTAATCTTTCTGTTCAAGCGCCATCTAC”, the binding signal was 6.94 RPM ratio (pull-down/input).

Consider “GATGATTGTTCTCCCAGCTGATGAATTATTCATCTCGAGTAAACAAATTTTCCTAATCTTTCTGTTCAAGCGCCATCTAC”, for which the binding signal is 0.399 RPM ratio (pull-down/input).

Regarding “GATGATTGTTCTCCCAGCTGATGAATTTGCCGCCTCGAGTAAACAAATTTTCCTAATCTTTCTGTTCAAGCGCCATCTAC”, the binding signal was 0.88 RPM ratio (pull-down/input).

As for “GATGATTGTTCTCCCAGCTGATGAATTACGCAGCTCGAGTAAACAAATTTTCCTAATCTTTCTGTTCAAGCGCCATCTAC”, the binding signal is 1.78 RPM ratio (pull-down/input).

With “GATGATTGTTCTCCCAGCTGATGAATTTGTCATCTCGAGTAAACAAATTTTCCTAATCTTTCTGTTCAAGCGCCATCTAC”, the binding signal is 6.03 RPM ratio (pull-down/input).

Take “GATGATTGTTCTCCCAGCTGATGAATTGTGTTTATCGAGTAAACAAATTTTCCTAATCTTTCTGTTCAAGCGCCATCTAC”: the binding signal was 8.53 RPM ratio (pull-down/input).

Take “GATGATTGTTCTCCCAGCTGATGAATTCATTCCGTCGAGTAAACAAATTTTCCTAATCTTTCTGTTCAAGCGCCATCTAC”: the binding signal was 0.236 RPM ratio (pull-down/input).

Consider “GATGATTGTTCTCCCAGCTGATGAATTTTACGCATCGAGTAAACAAATTTTCCTAATCTTTCTGTTCAAGCGCCATCTAC”, for which the binding signal is 1.01 RPM ratio (pull-down/input).

In the case of “GATGATTGTTCTCCCAGCTGATGAATTGTGAATGTCGAGTAAACAAATTTTCCTAATCTTTCTGTTCAAGCGCCATCTAC”, the binding signal is 1.32 RPM ratio (pull-down/input).

Turning to “GATGATTGTTCTCCCAGCTGATGAATTAAGTAGCTCGAGTAAACAAATTTTCCTAATCTTTCTGTTCAAGCGCCATCTAC”, the binding signal was 0.874 RPM ratio (pull-down/input).

On to “GATGATTGTTCTCCCAGCTGATGAATTGATGCCATCGAGTAAACAAATTTTCCTAATCTTTCTGTTCAAGCGCCATCTAC”, for which the binding signal was 3.67 RPM ratio (pull-down/input).

Consider “GATGATTGTTCTCCCAGCTGATGAATTGCGCAATTCGAGTAAACAAATTTTCCTAATCTTTCTGTTCAAGCGCCATCTAC”, for which the binding signal is 5.72 RPM ratio (pull-down/input).

For the sequence “GATGATTGTTCTCCCAGCTGATGAATTTATCGCCTCGAGTAAACAAATTTTCCTAATCTTTCTGTTCAAGCGCCATCTAC”, the binding signal is 1.07 RPM ratio (pull-down/input).

As for “GATGATTGTTCTCCCAGCTGATGAATTTATTGAATCGAGTAAACAAATTTTCCTAATCTTTCTGTTCAAGCGCCATCTAC”, the binding signal is 0.822 RPM ratio (pull-down/input).

As for “GATGATTGTTCTCCCAGCTGATGAATTACGTTGGTCGAGTAAACAAATTTTCCTAATCTTTCTGTTCAAGCGCCATCTAC”, the binding signal is 1.3 RPM ratio (pull-down/input).

“GATGATTGTTCTCCCAGCTGATGAATTGCTTTTCTCGAGTAAACAAATTTTCCTAATCTTTCTGTTCAAGCGCCATCTAC”: the binding signal is 1.42 RPM ratio (pull-down/input).

As to “GATGATTGTTCTCCCAGCTGATGAATTTTGTTTTTCGAGTAAACAAATTTTCCTAATCTTTCTGTTCAAGCGCCATCTAC”, the binding signal is 7.43 RPM ratio (pull-down/input).

Take “GATGATTGTTCTCCCAGCTGATGAATTACCCCATTCGAGTAAACAAATTTTCCTAATCTTTCTGTTCAAGCGCCATCTAC”: the binding signal was 0.3 RPM ratio (pull-down/input).

Consider “GATGATTGTTCTCCCAGCTGATGAATTACTGTTCTCGAGTAAACAAATTTTCCTAATCTTTCTGTTCAAGCGCCATCTAC”, for which the binding signal is 0.662 RPM ratio (pull-down/input).
